Source: PubChem BioAssay
Values without a mark were called inactive. No rule for the calls is given here.

These compounds were tested against Pantothenate synthetase (Mycobacterium tuberculosis (strain ATCC 25618 / H37Rv)) (UniProt P9WIL5) (assay: Recombinant Mtb pantothenate synthetase (PanC) inhibitors, coupled enzyme, confirmatory (AID 375;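 also: 0% = full reaction with vehicle and 100% = no enzyme background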)). Details: coupled enzyme assay; at 10 µM, hits give high values.
Sequence of Pantothenate synthetase (Mycobacterium tuberculosis (strain ATCC 25618 / H37Rv)) (P9WIL5 whole entry, looked up): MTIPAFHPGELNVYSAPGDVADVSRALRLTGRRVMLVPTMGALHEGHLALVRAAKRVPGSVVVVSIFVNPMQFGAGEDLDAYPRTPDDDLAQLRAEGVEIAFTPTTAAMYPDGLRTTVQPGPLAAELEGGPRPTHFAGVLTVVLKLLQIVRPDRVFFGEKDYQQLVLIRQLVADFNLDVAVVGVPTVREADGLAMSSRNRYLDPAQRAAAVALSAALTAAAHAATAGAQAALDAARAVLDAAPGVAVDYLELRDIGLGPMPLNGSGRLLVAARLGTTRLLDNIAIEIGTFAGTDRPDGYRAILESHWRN

Row | SMILES | inhibition [%]
1 | CC(=O)Oc1ccc(CCC(C)OC(C)=O)cc1 (stereo not given) | 8
2 | COc1ccc(NC2c3ncccc3C(=O)N2Cc2ccccc2)c(OC)c1 (stereo not given) | 0
3 | CCSc1nc2ccccc2n1CC(N)=O | 4
4 | O=C1CC(N2CCN(c3ccc(Cl)c(Cl)c3)CC2)C(=O)N1 (stereo not given) | 0
5 | CNc1nnc(-c2cccc(N(C)C)c2)s1 | 0
6 | O=S(=O)(NCC1CCCO1)c1cc(Cl)ccc1Br (stereo not given) | 0
7 | CN(C)CCN(Cc1ccccc1)c1ccccn1 | 5
8 | Cn1c(=O)[nH]c(=O)c2c1nc(N1CCCCC1)n2CCSc1ncccn1 | 0
9 | O=C(Nc1cc(Cl)ccc1Cl)c1noc2c1CCCC2 | 2
10 | O=c1c2cc(N3CCOCC3)ccc2[nH]c(=S)n1CCCN1CCCC1 | 13
11 | CCOC(=O)CN1CC23C=CC(O2)C(C(=O)Nc2ccc(OCC)cc2)C3C1=O (stereo not given) | 3
12 | COc1ccc(-c2nc(CS(=O)CC(=O)NCc3ccccn3)c(C)o2)cc1 (stereo not given) | 0
13 | CCC(CC)C1C(C#N)=C(N)Oc2n[nH]c(C)c21 (stereo not given) | 0
14 | Oc1ccc2[nH]cnc2c1CN1CCCCC1 | 0
15 | COc1c(Br)cc2c(C)c(C(=O)O)oc2c1Br | 2
16 | O=C(CCn1nc(-c2ccccc2)ccc1=O)N1CCCC1 | 0
17 | COc1cccc(NC(=O)COC(=O)c2cccnc2)c1 | 0
18 | Cc1nc(N2CCc3ccccc32)[nH]c(=O)c1CCC(C)C | 0
19 | CCc1c(C)nc(N2CCN(Cc3ccccc3)CC2)[nH]c1=O | 3
20 | COc1ccc(N2C(=O)CC(N3CCCC4CCCCC43)C2=O)cc1 (stereo not given) | 0

Row | SMILES | inhibition [%]
21 | COc1ccc(N2CCN(c3oc(COc4ccccc4)nc3C#N)CC2)cc1 | 0
22 | Cc1nc(C)c(C(=O)C2=C(O)C(=O)N(CCCn3ccnc3)C2c2ccccc2)s1 (stereo not given) | 1
23 | CN1C(=O)C(CC(=O)N2CCN(C(c3ccccc3)c3ccccc3)CC2)N(C)C1=O (stereo not given) | 0
24 | CCOC(=O)c1ccc(NC(=O)CSc2nnc(COc3ccccc3)n2C)cc1 | 0
25 | Clc1ccc(CSc2nnc(Cn3cnc4ccccc43)o2)cc1 | 0
26 | CC(C)CC1NC2(C(=O)N(C)c3ccccc32)C2C(=O)N(C(C)C)C(=O)C12 (stereo not given) | 0
27 | CC(c1ccccc1)n1cnc2ccccc21 (stereo not given) | 0
28 | Cc1ccc2c(C)nc(NC3=NCN(C(C)C)CN3)nc2c1 | 0
29 | CC1CCCCC1NC(=O)COc1ccc(-n2cnnn2)cc1 (stereo not given) | 0
30 | Cc1cc(C)n(CCc2nc(-c3cccs3)cs2)n1 | 2
31 | Cc1c(C)[n+](=O)c2c(n1[O-])CCCCC2 | 1
32 | COc1ccccc1NC(=O)CSc1nnc(CC(=O)Nc2ccccc2)n1C | 6
33 | CCCCOc1cccc(NC(=O)CSc2nccn2C)c1 | 2
34 | O=C(NCc1ccco1)c1cnn2c(C(F)(F)F)cc(-c3ccco3)nc12 | 4
35 | Cc1ccc(-c2nnnn2CS(=O)(=O)c2ccccc2)cc1 | 0
36 | CC1(C)CC(=O)c2cc(OCC(=O)NCCCN3CCN(c4ccccc4F)CC3)ccc2O1 | 0
37 | Cc1ccc2nc(NC(=O)C3CCCN(S(=O)(=O)c4cccc5nonc45)C3)sc2c1 (stereo not given) | 1
38 | COC(=O)c1[nH]c(C)c(/C(O)=C2\C(=O)C(=O)N(CCN(C)C)C2c2ccccc2OC)c1C (stereo not given) | 1
39 | CCN(CC)S(=O)(=O)c1ccc(NC2CCCc3ccccc32)nc1 (stereo not given) | 0
40 | COc1ccc(CN2C(=O)c3ccccc3C2C(=O)NC2CCCC2)c(OC)c1 (stereo not given) | 0
